Bioassay records: PubChem, National Center for Advancing Translational Sciences (NCATS)
Only some compounds are listed: those with a hit (about 19% of all), similar ones and a draw of the others.
IL-1B inflam inh: qHTS for Inhibitors of Inflammasome Signaling: IL-1-beta AlphaLISA Primary Screen | activity change, % at 57.5 µM | 360,000 tested, 4.7% active | THP-1 LPS/ATP IL-1B secretion, AlphaLISA, 16 h; hits give low values; in the data active = activity change below about -50%; inconclusive = mostly about -30% to -49%
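THP-1 cells pretreated 1 hr with compounds (up to 57.5 uM final), then stimulated with LPS (250 ng/mL final) plus ATP (1.25 mM final); secreted IL-1B measured by AlphaLISA after 16 hr, decreased signal indicating inhibition.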
DT40 TDP1 no CPT: qHTS for Inhibitors of human tyrosyl-DNA phosphodiesterase 1 (TDP1): qHTS in cells in absence of CPT; 420,000 tested, 15% active; AID 686978, 2013; Potency, µM (doses to about 46.2 µM), for inactives: at the top dose activity change, negative = growth inhibition, actives largely listed as inhibitors; DT40 Tdp1-/- hTDP1 cells, no CPT, ATP luminescence, 48 h; also: potency is read from the fitted curve at half-maximal effect; nearly all actives have a fitted effect of over 55% in size
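Seeded 400 DT40-hTDP1 cells/well (vehicle DMSO, no 20 nM CPT); pinned compounds; ≥48 hr at 37 °C; CellTiter-Glo luminescence as viability measure.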
HT1080NT lethal: qHTS for induction of synthetic lethality in tumor cells producing 2HG: qHTS for the HT-1080-NT fibrosarcoma cell line; HT-1080-NT fibrosarcoma viability, CellTiter-Glo ATP luminescence, 48 h; Potency, µM (top dose mostly 46.1 µM), inactives show at the top dose activity, negative = less viability, most hits filed as cytotoxic; 360,000 tested, 1.6% active;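 also: NT is the 2HG producing partner of a matched IDH1 knockdown line; potency is read from the fitted curve at half-maximal effect; 0% = DMSO-treated cells and -100% = media-only wells without cells; nearly all actives have a fitted effect of over 55% in size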
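HT-1080-NT; 750 cells/well; 5% FBS RPMI; 48 h compound, 37 degrees C; CellTiter-Glo luminescence; curve fitting and curve-class assignment.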
TDP1 cell CPT: qHTS for Inhibitors of human tyrosyl-DNA phosphodiesterase 1 (TDP1): qHTS in cells in presence of CPT; AID 686979, 2013; chicken DT40 Tdp1-/-;hTDP1 cells + 20 nM CPT, ATP luminescence, 48 h; 420,000 tested, 12% active; Potency, µM (top dose mostly 46.2 µM), without a hit: at the top dose activity change, negative = growth inhibition, hits mostly inhibitors; also: potency is read from the fitted curve at half-maximal effect; nearly all actives have a fitted effect of over 55% in size
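Chicken DT40 Tdp1-/- cells stably complemented with human TDP1 were seeded at 400 cells/well in medium containing 20 nM camptothecin, exposed to pin-transferred compounds, and grown at 37 °C for at least 48 hr. Viability was read as ATP luminescence.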
HT1080 IDH1KD tx: qHTS for induction of synthetic lethality in tumor cells producing 2HG: qHTS for the HT-1080-IDH1KD cell line; HT-1080 IDH1 knockdown viability, ATP luminescence, 48 h; Potency, µM (doses to about 46.1 µM), for inactives: at the top dose activity, negative = toxicity, actives largely listed as cytotoxic; 360,000 tested, 2% active; AID 686971, 2013;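 also: potency is read from the fitted curve at half-maximal effect; 0% = DMSO wells and -100% = cell-free medium wells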
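In this qHTS, HT-1080 cells depleted of IDH1 are exposed for 48 h at 37 °C to compound titrations. Toxicity is scored from CellTiter-Glo luminescence, with DMSO as full viability and medium alone as none.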
Starred values were filed as active, the others as inactive; ? = inconclusive; / = no result given; ! = not confirmed by another sample. Unless noted, calls follow the shape of the dose curve; as a rule, active = well fitted curve in the direction sought with a large enough effect; inconclusive = small, poorly fitted or top-dose-only effect, or another doubt; inactive = no such curve, though single readings can be large; an effect the other way counts as inactive or inconclusive. Unless noted, % is scaled to controls: 0 for no effect and ±100 for the full control effect.

SMILES	IL-1B inflam inh	DT40 TDP1 no CPT	HT1080NT lethal	TDP1 cell CPT	HT1080 IDH1KD tx
Cc1ccc(/C=C2\SC(=S)N(CCCC(=O)Nc3ccccn3)C2=O)cc1	21.5	?	0.2%	?	-6.7%
Clc1cccc(Cl)c1Cn1c(-c2cccnc2Cl)nc2ccccc21	-6.5	?	-4.9%	?	-23.7%
CNS(=O)(=O)c1cccc(C(=O)OCc2cc(=O)n3cc(Br)ccc3n2)c1	3.4	?	-0.5%	?	3.8%
CCN1C(=O)[C@H]2[C@@H](c3ccc(SC4CCCCC4)cc3)N3CCCC[C@@]3(C(=O)OC)[C@H]2C1=O	0.0	16.4µM*	13.4%	14.6µM*	1.1%
O=C(CNC(=O)c1ccccc1F)Nc1ccc2c(c1)OCO2	0.0	14.5%	2.1%	-1.2%	3.8%
CCOc1cc(/C=N/NC(N)=S)cc(Br)c1OCc1ccccc1C	68.4	16.4µM*	-22.8%	5.8µM*	-14.4%
CN(C)c1nc(-c2ccccc2C(F)(F)F)nc2ccccc12	/	-13.8%	/	-12.1%	/
COc1ccc(Cl)cc1NC(=O)CCCN1C(=O)C(c2ccccc2)Oc2cccnc21 (configuration not stated)	/	23.1µM*	/	18.4µM*	/
CCN1C(=O)[C@@H]2[C@@H](c3ccc(SC4CCCCC4)cc3)N3CCC[C@@]3(C(=O)OC)[C@@H]2C1=O	-1.8	20.6µM*	-1.1%	?	7.9%
Cc1cc(C)n2nc(SCC(=O)NC3CCCC(C)C3C)nc2n1 (configuration not stated)	10.4	28.6%	-0.1%	-10.2%	1.0%
C[C@H](c1ccccc1)N1C[C@@H](COCc2ccccc2)Oc2cc(N3CC[C@@H](O)C3)ccc2S1(=O)=O	12.2	23.1µM*	?	20.6µM*	?
COC(=O)c1ccc(COC(=O)CCC(=O)c2cccs2)cc1	41.9	2.8%	2.5%	19.2%	6.5%
Cc1cc(Br)cn2c(Cc3ccsc3)c(C(C)(C)C)nc12	12.3	25.9µM*	0.8%	?	-3.1%
CC1CCN(C(=O)Cn2c(-c3cccs3)cc3cc(Cl)ccc32)CC1	/	?	/	16.4µM*	/
COc1ccccc1CNc1nc(NCc2ccc(NC(C)=O)cc2)c2sccc2n1	-9.3	-29.2%	?	?	?
COc1ccc(-n2cc(CN(C)C(C)c3ccncn3)c(-c3cccc(F)c3)n2)cc1 (configuration not stated)	-51.4*	?	-16.8%	?	-21.3%
O=c1c2cccnc2n(Cc2ccc(Cl)cc2)c(=O)n1Cc1ccc(F)cc1	/	8.2µM*	/	?	/
CCOC(=O)CCCNC(=O)COC(=O)c1ccc(O)cc1	8.9	-11.1%	0.3%	-9.0%	0.8%
CC(C)C[C@H]1CN(CCCC[C@@H]2CNC(=O)C(=O)N2CC2CCCCC2)C(=O)C(=O)N1CCC1CCCCC1	27.4	-1.4%	13.5%	-6.9%	7.1%
O=C(COC(=O)c1ccc(-c2ccc([N+](=O)[O-])cc2)o1)NC(=O)NC12CC3CC(CC(C3)C1)C2	-24.2	13µM*	-0.8%	16.4µM*	4.6%
O=C(Nc1nc2ccccc2s1)c1ccc([N+](=O)[O-])o1	-67.8*	8.2µM*	?	14.6µM*	-14.2%
c1nnc(NCNc2nncs2)s1	3.5	?	-12.7%	?	-21.7%
O=C1C=CN(C2OC(CO)C(O)C2O)C(=O)C1 (configuration not stated)	-9.4	3.66µM*	-1.6%	8.2µM*	?
CCOC(=O)N1CCN(S(=O)(=O)N2CCCC(C(=O)NCCc3ccc(OC)c(OC)c3)C2)CC1 (configuration not stated)	-1.6	12.9%	16.5%	-3.6%	8.5%
CC1N=C2c3ccccc3N=C(SCC(=O)NCCc3ccc(Cl)cc3)N2C1=O (configuration not stated)	/	-15.1%	/	?	/
CCNC(=S)N(CCCN(C)C)Cc1cc2cc3c(cc2[nH]c1=O)OCCO3	-13.4	1.2%	2.1%	-2.6%	7.4%
O=c1cc(O)nc(-c2ccc(Cl)cc2)s1	8.5	-15.6%	19.5%	-9.0%	1.1%
COc1cccc(Nc2nc(C(N)CCc3ccccc3)cs2)n1 (configuration not stated)	-87.0*	?	?	18.4µM*	?
